Results filed as inconclusive are left out. Calls of active or inactive are those of the source. Unless noted, calls follow the shape of the dose curve; as a rule, active = well fitted curve in the direction sought with a large enough effect in the repeat runs; inconclusive = weak or mixed curves; inactive = no such curve, though single readings can be large; an effect the other way counts as inactive or inconclusive.
Tests used:
[1] = A CellTox Green Cytotoxicity Assay to monitor cytotoxicity in HEK293 cells - 16 hour (AID 1224888); also: nearly all actives have a fitted effect of over 35% in size
In short: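 Real-time, in one plate: 600 HEK293 cells/well with dead-cell DNA dye, pinned compound after 5 h, 37 C incubation over 40 h; viable cells give no appreciable fluorescence.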

[2] = qHTS RealTime-Glo MT Cell Viability Assay in HepG2 cells - 0 hour (AID 1224889); also: nearly all actives have a fitted effect of over 50% in size
In short: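 HepG2 cells were seeded at 600 cells/well together with NanoLuc luciferase and a cell-permeant prosubstrate, preincubated 5 h at 37 C/5% CO2, then pin-dosed with compounds in DMSO. Nonlytic luminescence from viable cells was read at each time point.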

[3] = A CellTox Green Cytotoxicity Assay to monitor cytotoxicity in HepG2 cells - 8 hour (AID 1224890); also: nearly all actives have a fitted effect of over 45% in size
In short: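 Cytotoxicity was tracked as dead-cell DNA fluorescence in HepG2 cells treated with test compounds at 37 C; each time-point value comes from one kinetic series spanning 0, 8, 16, 24, 32 and 40 h.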

[4] = qHTS assay to identify small molecule antagonists of the estrogen receptor alpha (ER-alpha) signaling pathway using the BG1 cell line in the presence of 0.1 nM 17-beta-estradiol - cell viability counter screen (AID 1259241); also: nearly all actives have a fitted effect of over 40% in size
In short: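 Following 5 days in phenol red-free medium with charcoal-stripped serum, VM7Luc4E2 cells received test compounds alongside 0.1 nM 17beta-estradiol (final) at 37C for 22 hr. Live cells were then quantified via protease-substrate fluorescence.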

[5] = qHTS assay to identify small molecule antagonists of the androgen receptor (AR) signaling pathway using the MDA cell line in the presence of 0.5 nM R1881 - cell viability counter screen (AID 1259242); also: nearly all actives have a fitted effect of over 45% in size
In short: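 Cells seeded at 3,000/well and allowed 5 hr at 37C, 0% CO2 before compound transfer and R1881 (0.5 nM final) addition; 16 hr later, live-cell protease fluorescence indicated cytotoxicity.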

[6] = molecular target: Estrogen receptor (Homo sapiens) (UniProt P03372); test: qHTS assay to identify small molecule antagonists of the estrogen receptor alpha (ER-alpha) signaling pathway using the BG1 cell line in the presence of 0.1 nM 17-beta-estradiol (AID 1259244); also: nearly all actives have a fitted effect of over 50% in size
In short: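 Luciferase signal from VM7Luc4E2 ERE-reporter cells, co-dosed with test compound and 0.1 nM final 17beta-estradiol for 22 h, read with ONE-Glo.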

[7] = qHTS assay to identify small molecule HDAC inhibitors (AID 1259364);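 also: wild-type HCT-116 cells with endogenous class I/II HDAC activity; top concentration of the series differs between compounds; nearly all actives have a fitted effect of over 45% in size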
In short: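 HCT-116 wt cells, 1,500/well, overnight attach. Compounds (DMSO) 2 h, 37 °C. HDAC-Glo I/II, 30 min RT. Luminescence.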

[8] = qHTS assay to identify small molecule HDAC inhibitors - cell viability counter screen (AID 1259365); also: series mostly up to about 92 µM; nearly all actives have a fitted effect of over 50% in size
In short: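 HCT-116 wild-type, overnight attachment; 2hr drug exposure, 37C; CellTiter-Glo luminescent ATP readout after 30min RT.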

[9] = qHTS assay to identify small molecule phospholipidosis (PLD) inducers (AID 1259344; active = well fitted curve in the direction sought with a large enough effect; an effect the other way counts as inactive or inconclusive)
In short: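 Accumulated phospholipid, stained red by LipidTOX during 24 h compound treatment of HepG2 cells at 37 C, is quantified from images as pit number and intensity, normalised per cell using Hoechst-stained nuclei.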
% is scaled to controls: 0 for no effect and ±100 for the full control effect.

Estrogen receptor (Homo sapiens), sequence (P03372 whole entry, looked up): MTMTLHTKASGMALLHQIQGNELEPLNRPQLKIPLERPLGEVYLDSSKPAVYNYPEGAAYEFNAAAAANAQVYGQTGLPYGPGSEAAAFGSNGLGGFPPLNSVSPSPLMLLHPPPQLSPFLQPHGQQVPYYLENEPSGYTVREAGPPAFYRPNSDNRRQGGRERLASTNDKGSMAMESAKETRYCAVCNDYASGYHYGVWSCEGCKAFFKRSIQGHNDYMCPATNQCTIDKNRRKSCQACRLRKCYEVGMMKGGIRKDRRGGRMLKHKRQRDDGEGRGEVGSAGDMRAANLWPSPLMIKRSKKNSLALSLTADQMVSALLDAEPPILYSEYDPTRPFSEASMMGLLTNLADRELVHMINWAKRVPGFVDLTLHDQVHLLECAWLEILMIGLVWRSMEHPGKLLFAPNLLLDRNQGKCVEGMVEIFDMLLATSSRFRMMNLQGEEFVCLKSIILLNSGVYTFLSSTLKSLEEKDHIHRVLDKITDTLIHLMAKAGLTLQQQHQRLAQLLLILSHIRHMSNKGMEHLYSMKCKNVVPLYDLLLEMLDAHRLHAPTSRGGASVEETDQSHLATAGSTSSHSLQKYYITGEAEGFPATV

OCCC(F)(F)C(F)(F)C(F)(F)C(F)(F)C(F)(F)C(F)(F)F
inactive: Potency [1] | Potency [2] | Potency [3] | outcome [4] | outcome [5] | outcome [6] | Potency [7]

C=CC(C)(CCC=C(C)C)OC(=O)C(C)C (configuration not stated)
inactive: Potency [1] | Potency [2] | Potency [3] | outcome [4] | outcome [5] | outcome [6] | outcome [8]

Cc1nc2ccc(Cl)cc2[nH]1
inactive: Potency [1] | Potency [2] | Potency [3] | outcome [4] | outcome [5] | outcome [6] | outcome [8]

Nc1nc(Cl)cc(Cl)n1
inactive: Potency [1] | Potency [2] | Potency [3] | outcome [4] | outcome [5] | outcome [6] | Potency [7] | outcome [8]

CCCCCCC(O)CO (configuration not stated)
inactive: Potency [1] | Potency [2] | Potency [3] | outcome [4] | outcome [5] | outcome [6] | Potency [7] | outcome [8]

CO/N=C(\C(=O)O)c1csc(NC(=O)CCl)n1
inactive: Potency [1] | Potency [2] | Potency [3] | outcome [4] | outcome [5] | outcome [6] | Potency [7] | outcome [8]

CCOC(=O)CC
inactive: Potency [1] | Potency [2] | Potency [3] | outcome [4] | outcome [5] | outcome [6] | Potency [7] | outcome [8]

CC(C)(C)C(=O)CC(=O)C(C)(C)C
inactive: Potency [1] | Potency [2] | Potency [3] | outcome [4] | outcome [5] | outcome [6] | Potency [7] | outcome [8]

COC(=O)c1c(C)cc(O)c(C)c1O
inactive: Potency [1] | Potency [2] | Potency [3] | outcome [4] | outcome [5] | outcome [6] | Potency [7] | outcome [8]

NNC(=O)CCCCC(=O)NN
inactive: Potency [1] | Potency [2] | Potency [3] | outcome [4] | outcome [5] | outcome [6] | Potency [7] | outcome [8]

BrCCOc1ccccc1
inactive: Potency [1] | Potency [2] | Potency [3] | outcome [4] | outcome [5] | outcome [6] | outcome [8]

CCCCCCCOC(C)=O
inactive: Potency [1] | Potency [2] | Potency [3] | outcome [4] | outcome [5] | outcome [6] | outcome [8]

C/C=C(\C)C=O
inactive: Potency [1] | Potency [2] | Potency [3] | outcome [4] | outcome [5] | outcome [6] | Potency [7] | outcome [8]

N=C(N)S(=O)O
inactive: Potency [1] | Potency [2] | Potency [3] | outcome [4] | outcome [5] | outcome [6] | outcome [8]

CC(C)(C)OC(=O)c1ccccc1C(=O)O
inactive: Potency [1] | Potency [2] | Potency [3] | outcome [4] | outcome [5] | outcome [6] | Potency [7] | outcome [8]

CCOC(=O)CC(C(C)=O)C(C)=O
inactive: Potency [1] | Potency [2] | Potency [3] | outcome [4] | outcome [5] | outcome [6] | Potency [7] | outcome [8]

CC(=O)OC/C=C(/C)CCC=C(C)C
inactive: Potency [1] | Potency [2] | Potency [3] | outcome [4] | outcome [5] | outcome [6] | outcome [8]

CCCCCCCCCCCCCCCC(=O)OC
inactive: activity change [1] 0.239% [at 15.8 µM, stronger effect = higher value] | activity change, negative = cytotoxicity [2] -16.3% [at 15.8 µM] | cytotoxicity increase [3] -16.6% [at 15.8 µM] | activity change, negative = cytotoxicity [4] 6.9% [at 19 µM] | viability change, negative = cytotoxic [5] 3.68% [at 19 µM] | activity change, negative = inhibition [6] -4.11% [at 19 µM] | activity change, negative = inhibition [7] 2.36% [at 19 µM] | activity change, negative = cytotoxicity [8] -1.77% [at 19 µM]

CN(C)c1ccncc1
inactive: Potency [1] | Potency [2] | Potency [3] | outcome [4] | outcome [5] | outcome [6] | Potency [7] | outcome [8]

Cc1cccc(N)n1
inactive: Potency [1] | Potency [2] | Potency [3] | outcome [4] | outcome [5] | outcome [6] | outcome [8]

C=CCOC(=O)CCCCCCCC
inactive: Potency [1] | Potency [2] | Potency [3] | outcome [4] | outcome [5] | outcome [6] | Potency [7] | outcome [8]

Clc1cc(Cl)c(Cl)c(Cl)c1Cl
inactive: Potency [1] | Potency [2] | Potency [3] | outcome [4] | outcome [5] | outcome [6] | outcome [8]

N=C(N)N
inactive: Potency [1] | Potency [2] | Potency [3] | outcome [4] | outcome [5] | Potency [9] | Potency [7]

CC(C)C[P+](C)(CC(C)C)CC(C)C
inactive: Potency [1] | Potency [2] | Potency [3] | outcome [4] | outcome [5] | outcome [6] | outcome [8]

CC(C)(O)c1ccc(C(C)(C)O)cc1
inactive: Potency [1] | Potency [2] | Potency [3] | outcome [4] | outcome [5] | outcome [6] | outcome [8]

C[Si](C)(C)O[Si](O)(O)O
inactive: Potency [1] | Potency [2] | Potency [3] | outcome [4] | outcome [5] | outcome [6] | Potency [7] | outcome [8]

CCCCCCCCCCCBr
inactive: Potency [1] | Potency [2] | Potency [3] | outcome [4] | outcome [5] | outcome [6] | Potency [7] | outcome [8]

COc1ccccc1N1CCN(CC(O)COc2cc(OC)c(OC)c(OC)c2)CC1 (configuration not stated)
inactive: Potency [1] | Potency [2] | Potency [3] | outcome [4] | outcome [5] | outcome [6] | Potency [7] | outcome [8]
